Some test systems named below: DU-145 prostate; K-562 leukemia; MALME-3M melanoma; MDA-MB-231 breast; RXF 393 renal; SF-268 CNS; SF-295 CNS; SF-539 CNS; UACC-257 melanoma; M14 melanoma.
Test in all cases: NCI-60 one-dose screen, 48 h (100 = growth as untreated, 0 = no growth, -100 = all killed)
What all share (details): 10 µM unless noted

The panel holds about 83,000 compounds, 20% with a hit somewhere; the sample as a whole holds those more often.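 Step 1: grow cells in 96-well plates. Step 2: add test compound at a single concentration. Step 3: incubate 48 h. Step 4: record percent growth.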 Unmarked numbers belong to inactive results. Activity calls are given as the source filed them. The calls were made as follows: active = growth percent below 10; inactive = the rest.

With `Cc1cc(C)n(Cc2cc(C(C)(C)C)cc(C(C)(C)C)c2)c(=O)c1C#N`, the growth in the test on DU-145 prostate was 103%; in the test on K-562 leukemia, 88.1%; with MALME-3M melanoma, 82.4%; in the test with MDA-MB-231 breast, 82.5%; in the test with RXF 393 renal, 101%; in the test on SF-268 CNS, 94.8%. Further, the growth with SF-295 CNS is 85.9%; in the test on SF-539 CNS, 90.8%; in the test with UACC-257 melanoma, 102%; with M14 melanoma, 89.8%.
For the molecule `N#C/C(=C\c1ccc(-c2ccc(Br)cc2)o1)c1nc(-c2cccs2)cs1`, the growth in the test on DU-145 prostate was 100%; in the test on K-562 leukemia it was 97%; in the test on MALME-3M melanoma, 101%; with MDA-MB-231 breast it was 89.3%; in the test with RXF 393 renal it was 107%; in the test on SF-268 CNS it was 102%. Besides, the growth with SF-295 CNS was 100%; in the test on SF-539 CNS it was 93.8%; with UACC-257 melanoma it was 102%; in the test with M14 melanoma, 95.8%.
Turning to `Cn1c2c(Cl)c(Cl)ccc2c2c(C#N)c[nH]c(=O)c21`, the growth was 109% in the test on DU-145 prostate; 106% in the test with K-562 leukemia; 140% in the test on MALME-3M melanoma; 98.5% with MDA-MB-231 breast; 97.2% in the test on RXF 393 renal; 99% in the test with SF-268 CNS. The growth in the test on SF-295 CNS was 97.8%; in the test on SF-539 CNS, 84.6%; with UACC-257 melanoma, 98.1%; in the test on M14 melanoma it was 105%.
`CCC1C(=O)COC1=O` (stereo not given): the growth is 108% in the test on DU-145 prostate; 92% with K-562 leukemia; 99.3% in the test with MALME-3M melanoma; -22.4% (active) in the test on MDA-MB-231 breast; 122% in the test with RXF 393 renal; 101% in the test on SF-268 CNS. For the same molecule, the growth with SF-295 CNS was 97.9%; in the test with SF-539 CNS, 105%; with UACC-257 melanoma, 81.8%; in the test with M14 melanoma, 93.2%.
For `COc1ccc(C(=O)c2ccc(C)cc2)c(OC)c1OC`, the growth in the test on DU-145 prostate is 89.8%; in the test with K-562 leukemia, 40%; with MALME-3M melanoma, 92.5%; in the test with MDA-MB-231 breast, 75.9%; with RXF 393 renal, 86.1%; in the test with SF-268 CNS, 85.9%. Moreover, the growth with SF-295 CNS was 74.5%; in the test with SF-539 CNS, 77%; in the test on UACC-257 melanoma, 82.9%; in the test on M14 melanoma, 61.3%.
For `COc1ccc(-n2c(/C=C/c3ccc(O)c(OC)c3)cc(/C=C/c3ccc(O)c(OC)c3)nc2=O)cc1`, the growth in the test with DU-145 prostate is 68.9%; in the test with K-562 leukemia it was 11.8%; with MALME-3M melanoma, 85%; in the test with MDA-MB-231 breast, 43.8%; in the test with RXF 393 renal, 45.4%; in the test on SF-268 CNS, 41.4%. The growth in the test on SF-295 CNS was 82.3%; in the test on SF-539 CNS it was 39%; with UACC-257 melanoma, 82.2%; with M14 melanoma, 40.4%.
Take `CN1CCN(c2nc(-c3csc(-c4cccs4)n3)cc3ccccc23)CC1`: the growth was 55.8% in the test with DU-145 prostate; -35.9% (active) with K-562 leukemia; 70.4% with MALME-3M melanoma; 41.6% with MDA-MB-231 breast; 40.3% in the test on RXF 393 renal; 49.6% in the test with SF-268 CNS. The growth is 83% in the test on SF-295 CNS, 86.7% in the test on SF-539 CNS, 21.6% in the test with UACC-257 melanoma and -44.9% (active) with M14 melanoma.
Take `CN(C)c1cccc2[nH]c(-c3[nH]ncc3Nc3ccnc(N)n3)nc12`: the growth in the test on DU-145 prostate is -5.08% (active); in the test with K-562 leukemia, 3.38% (active); in the test on MALME-3M melanoma it was -79% (active); in the test on MDA-MB-231 breast, -18.8% (active); in the test on RXF 393 renal it was -86.3% (active); in the test on SF-268 CNS, -25.3% (active). In addition, the growth is -41.5% (active) in the test on SF-295 CNS, -83.8% (active) in the test with SF-539 CNS, -65.8% (active) in the test on UACC-257 melanoma and -79.9% (active) in the test on M14 melanoma.
On to `Cc1nn(-c2ccc(Br)cc2)c2nc3[nH]c(=O)[nH]c(=O)c3nc12`, for which the growth with DU-145 prostate is 114%; in the test on K-562 leukemia it was 101%; with MALME-3M melanoma, 108%; in the test with MDA-MB-231 breast, 110%; in the test with RXF 393 renal it was 114%; in the test with SF-268 CNS, 110%. For the same molecule, the growth in the test with SF-295 CNS was 98.6%; with SF-539 CNS, 99.7%; in the test with UACC-257 melanoma it was 99%; in the test on M14 melanoma it was 112%.
Take `Nc1nc2c(c(=O)[nH]1)C(c1ccc3c(c1)OCO3)C=C(C(=O)O)N2` (stereo not given): the growth is 112% with DU-145 prostate; 99.7% in the test on K-562 leukemia; 101% in the test with MALME-3M melanoma; 121% in the test with MDA-MB-231 breast; 120% with RXF 393 renal; 112% with SF-268 CNS. Also, the growth in the test on SF-295 CNS was 94.2%; in the test with SF-539 CNS, 101%; in the test with UACC-257 melanoma, 97%; in the test on M14 melanoma, 112%.
Consider `C=C(C)[C@@H]1CC[C@]2(C=O)CC[C@]3(C)[C@H](CC[C@@H]4[C@@]5(C)C/C(=C/c6cccnc6)C(=O)C(C)(C)[C@@H]5CC[C@]43C)[C@@H]12`, for which the growth is 92.1% with DU-145 prostate; 32.3% in the test with K-562 leukemia; 88.1% in the test on MALME-3M melanoma; 93.8% in the test on MDA-MB-231 breast; 83.2% with RXF 393 renal; 85.8% with SF-268 CNS. For the same molecule, the growth was 86.9% in the test with SF-295 CNS, 96.5% in the test on SF-539 CNS, 84.5% with UACC-257 melanoma and 78.5% with M14 melanoma.
`O=[N+]([O-])c1cc(S(=O)(=O)c2ccc(F)c([N+](=O)[O-])c2)ccc1F`: the growth with DU-145 prostate is 98.1%; in the test with K-562 leukemia it was 40.4%; in the test on MALME-3M melanoma it was 132%; in the test with MDA-MB-231 breast it was 103%; in the test with RXF 393 renal it was 82.9%; in the test on SF-268 CNS, 108%. Also, the growth in the test on SF-295 CNS is 111%; in the test on SF-539 CNS, 109%; with UACC-257 melanoma, 75.4%; in the test on M14 melanoma, 81.7%.
As to `CC1(n2nnnc2N2CCCN(c3ncccc3N)CC2)CCC1`, the growth was 109% with DU-145 prostate; 87.8% in the test on K-562 leukemia; 98.6% with MALME-3M melanoma; 99.9% in the test on MDA-MB-231 breast; 98.2% with RXF 393 renal; 97% in the test on SF-268 CNS. The growth with SF-295 CNS was 95.5%; with SF-539 CNS, 94.8%; in the test with UACC-257 melanoma, 108%; in the test with M14 melanoma, 97.8%.

Values taken from PubChem BioAssay (NCI).
